According to PubChem BioAssay (NCATS):
The source made the active and inactive calls. The rule behind the calls is not given here.

test system: HIV-1 nucleocapsid protein NCp7 (binding to TG oligonucleotide); assay: HIV Nucleocapsid (AID 346); settings: HIV-1 NC / fluorescein-TGTGTGTG probe, fluorescence polarization;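 note: potency is for inhibitors that block NC binding and lower polarization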
Procedure, shortened: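 NCp7 100 nM + fluorescein TG4xF 10 nM; Hepes pH 7.5/250mM NaCl/1uM ZnCl2/0.004% PEG 20000; 1 hr RT; FP, 45 s exposure; oligo-only wells as negative control.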
Potency is the fitted concentration of half-maximal effect.

Row | Structure (SMILES) | Potency
1 | O=C(c1csnn1)N1CCC2(CC1)CCN(c1ccncc1)CC2 | > 20 µM (inactive)
2 | CN(C)C(=O)c1ccc(-c2nccc(Nc3ccc(F)cc3)n2)cc1 | > 20 µM (inactive)
3 | COc1ccc(C(=O)N2CCC3(CCCN(c4ncccn4)C3)CC2)cc1 | > 20 µM (inactive)
4 | COc1ccccc1-c1ccc2ncnc(N(C)C)c2c1 | > 20 µM (inactive)
5 | COc1ccc(CNc2ccnc(-c3ccc4c(c3)OCO4)n2)c(OC)c1 | > 20 µM (inactive)
6 | CC(C)CN1CC[C@@]2(CCCN(S(=O)(=O)c3ccccc3)C2)C1 | > 20 µM (inactive)
7 | COc1ccccc1CN1CCC2(CC1)CCN(C(=O)c1ccco1)CC2 | > 20 µM (inactive)
8 | COc1cccc(-c2ccc3ncnc(NCCNC(C)=O)c3c2)c1 | > 20 µM (inactive)
9 | COCCn1c(=O)c(-c2ccc(F)cc2)nc2cnc(Oc3cccc(Cl)c3)nc21 | > 20 µM (inactive)
10 | Fc1ccc(Nc2nc(-c3cccnc3)nc3ccccc23)cc1 | > 20 µM (inactive)
11 | Fc1ccc(Nc2ccnc(-c3ccoc3)n2)cc1 | > 20 µM (inactive)
12 | COc1ccc(C(=O)N2CCC[C@@]3(CCN(C)C3)C2)cc1 | > 20 µM (inactive)
13 | COc1ccc(NC(=O)N2CCCC3(CCN(C(=O)c4cccn4C)CC3)C2)cc1 | > 4 µM (inactive)
14 | CNc1cc(-c2ccccc2CN(C)C)ncn1 | > 20 µM (inactive)
15 | O=C(c1ccco1)N1CCC2(CC1)CCN(C(c1ccccc1)c1ccccc1)CC2 | > 20 µM (inactive)
16 | Cn1cccc1C(=O)N1CCC2(CCN(C(=O)Nc3cccc(F)c3)CC2)CC1 | > 20 µM (inactive)
17 | O=C(c1cnccn1)N1CCC2(CC1)CN(c1ccccn1)C2 | > 20 µM (inactive)
18 | CS(=O)(=O)N1CCC[C@@]2(CCN(C(c3ccccc3)c3ccccc3)C2)C1 | > 20 µM (inactive)
19 | CN(C)c1ncc2nc(-c3cccs3)c(=O)n(C[C@H]3CCCO3)c2n1 | > 20 µM (inactive)
20 | COc1ccccc1-c1nc(NC2CC2)c2ccccc2n1 | > 20 µM (inactive)

Row | Structure (SMILES) | Potency
21 | O=C(Nc1cccc(F)c1)N1CC2(CCN(C(=O)c3ccco3)CC2)C1 | > 20 µM (inactive)
22 | Cn1cccc1C(=O)N1CCC2(CC1)CN(c1cccc(-c3ccccc3)c1)C2 | > 20 µM (inactive)
23 | Cn1cccc1C(=O)N1CCC2(CCCN(c3ccncc3)C2)CC1 | > 20 µM (inactive)
24 | COCC(=O)N1CCC2(CCN(Cc3ccccc3)CC2)CC1 | > 20 µM (inactive)
25 | COc1ccc(NC(=O)N2CCCC3(CCN(C(C)=O)CC3)C2)cc1 | > 20 µM (inactive)
26 | CN(C)c1ccc(-c2cncnc2NCCc2cnc[nH]2)cc1 | > 20 µM (inactive)
27 | CCNc1ncc2nc(-c3ccc(OC)cc3)c(=O)n(CCOC)c2n1 | > 20 µM (inactive)
28 | COCCNc1ncnc2ccc(-c3ccc(C(=O)N(C)C)cc3)cc12 | > 20 µM (inactive)
29 | COc1ccc(Oc2ncc3ncc(=O)n(Cc4cccc(OC)c4)c3n2)cc1 | > 20 µM (inactive)
30 | COc1ncc2nc(CCc3ccccc3)c(=O)n(-c3ccccc3)c2n1 | > 20 µM (inactive)
31 | Cc1nc2cnc(N(C)C)nc2n(C2CC2)c1=O | > 20 µM (inactive)
32 | COc1ccc(-c2nc3cnc(OCc4ccccc4)nc3n(CCC#N)c2=O)cc1 | > 20 µM (inactive)
33 | COc1ccc(-n2c(=O)c(CCc3ccccc3)nc3cnc(N4CCNCC4)nc32)cc1 | > 20 µM (inactive)
34 | Cc1cccc(CNc2ncnc3ccc(-c4ccc5c(c4)OCO5)cc23)c1 | > 20 µM (inactive)
35 | O=c1c(CCc2ccccc2)nc2cnc(N3CCNCC3)nc2n1C1CC1 | > 20 µM (inactive)
36 | CN1CCN(c2ncc3nc(CCc4ccccc4)c(=O)n(C4CC4)c3n2)CC1 | > 20 µM (inactive)
37 | O=C(c1cnccn1)N1CCC2(CC1)CCN(c1cccc(-c3ccccc3)c1)CC2 | > 20 µM (inactive)
38 | O=C(Nc1ccccc1)N1CC[C@@]2(CCCN(C(=O)c3csnn3)C2)C1 | > 20 µM (inactive)
39 | COc1ccc2[nH]cc(CCNc3ncncc3-c3cccc(C#N)c3)c2c1 | > 20 µM (inactive)
40 | O=C(c1csnn1)N1CCC[C@@]2(CCN(Cc3nccs3)C2)C1 | > 20 µM (inactive)
